# Screening data as filed in PubChem BioAssay.
# GPR151 ag: activators of human GPR151, primary screen, cell-based, PathHunter beta-arrestin, luminescence | G-protein coupled receptor 151 (Homo sapiens), Q8TDV0 | PathHunter beta-arrestin GPR151 cells | activation, % at 11.2 µM | actives 1% (n = 650,000) | AID 1508602, 2020; in the data active = activation above about 4.9%;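 also: 0% = median of compound wells and 100% = cells with positive control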
# Target sequence (Q8TDV0 whole entry, looked up): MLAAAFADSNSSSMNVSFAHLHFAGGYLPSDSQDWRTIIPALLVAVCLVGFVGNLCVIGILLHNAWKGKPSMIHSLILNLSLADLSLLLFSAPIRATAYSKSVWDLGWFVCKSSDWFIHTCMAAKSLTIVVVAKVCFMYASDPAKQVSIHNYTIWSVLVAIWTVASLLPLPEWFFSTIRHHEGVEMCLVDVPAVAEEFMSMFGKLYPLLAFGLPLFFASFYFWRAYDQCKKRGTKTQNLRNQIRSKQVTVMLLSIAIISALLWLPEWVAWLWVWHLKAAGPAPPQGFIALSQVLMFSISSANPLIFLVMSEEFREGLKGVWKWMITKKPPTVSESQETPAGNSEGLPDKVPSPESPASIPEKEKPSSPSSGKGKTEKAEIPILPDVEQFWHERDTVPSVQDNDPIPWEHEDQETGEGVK
# TEAD-YAP inh: TEAD-YAP interaction inhibition, primary screen, TEAD-YAP interaction inhibitor project, luminescence, HEK-TIYL cells; TEAD-Gal4/YAP UAS-luciferase luminescence; inhibition, % at 9.12 µM; actives 1.4% (n = 640,000); AID 1259422, 2018; in the data active = inhibition above about 32%;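 also: 0% = median of test compound wells and 100% = reference inhibitor wells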
# FBW7 activator: FBW7 E3 ligase activators, primary screen, biochemical, AlphaScreen, human | F-box/WD repeat-containing protein 7 (Homo sapiens), Q969H0 | AlphaScreen FBW7–phospho-cyclin E peptide binding, activator screen | normalized activity (activation), % at 26.1 µM | actives 0.13% (n = 650,000) | AID 1259310, 2017; in the data active = normalized activity above about 1.9%;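 also: purified mutant Fbw7 with reduced substrate affinity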
# MITF inh: MITF inhibitors, primary screen, biochemical, AlphaScreen, human; Microphthalmia-associated transcription factor (Homo sapiens), O75030; AlphaScreen MITF homodimerization, bead proximity signal; inhibition, % at 2.6 µM; actives 0.91% (n = 650,000); in the data active = inhibition above about 50%;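 also: 0% = vehicle wells with protein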
# GPR151 confirm: GPR151 activators, triplicate retest, confirmation, cell-based, PathHunter beta-arrestin, luminescence; shares compounds with GPR151 ag; AID 1508609, 2020; GPR151 PathHunter beta-arrestin cells, 90 min; % of EA-reagent control over plate median; 6,700 tested, under 10 active; activation, % at 11.2 µM;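 active = mean percent activation across replicates above the confirmation screen cutoff of 4.91%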
# GPR119 counter: GPR119 activators in beta-arrestin cells, counter-screen for GPR151 activator project, cell-based, PathHunter beta-arrestin, luminescence, triplicate. AID 1508611, 2020. shares compounds with GPR151 ag. 90 min; 0 = compound-well median, 100 = enzyme-acceptor control. actives 0.3% (n = 6,700). activation, % at 11.2 µM;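 active = mean percent activation in the counterscreen above 29.09%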;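 also: counterscreen on off-target GPR119 to flag nonselective hits from the GPR151 activator screen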
# * = called active by the depositor; · = no result shown. Compounds with a hit are over-represented: about 3.4% of the library has one in this group of screens.
SMILES,GPR151 ag,TEAD-YAP inh,FBW7 activator,MITF inh,GPR151 confirm,GPR119 counter
Cc1cc(C(=O)N2C=CC(C(F)(F)F)=NCC2)nn1C,5.0*,-3.1,-0.1,3.9,-0.2,-3.0
C#CCn1c(=NC(=O)CN2C(=O)CCC2=O)sc2c(C)cc(C)cc21,7.2*,-2.8,0.0,3.1,0.1,0.1
O=C1CCCC2=C1C(c1cccs1)N(C(=O)c1ccccc1)c1ccccc1N2 (centres undefined),-0.5,3.5,-0.1,2.5,·,·
COc1ccc(OCC2Cn3c(nc4c3c(=O)[nH]c(=O)n4C)O2)cc1 (centres undefined),1.1,0.9,-0.2,3.6,·,·
COc1cccc2sc(=NC(=O)c3cccc4ccccc34)n(C)c12,-0.8,1.7,0.9,6.7,·,·
COC(=O)Cn1cnc(S(=O)(=O)N2CCCC2)c1,2.0,-0.9,0.1,8.5,·,·
COC(=O)COc1ccc(NC(=O)C(c2ccccc2)c2ccccc2)cc1,1.1,-3.6,0.5,16.9,·,·
O=C(NCc1cccc(Oc2ccc(F)cc2)c1)c1cccnc1,-0.6,-49.8,0.3,-1.8,·,·
O=c1c2cc(-c3ccccc3)sc2ncn1-n1cccc1,7.7*,-68.5,0.5,9.0,-0.1,2.9
O=C(Nc1ccccc1)N1CCC(CO)(CCc2ccccc2)CC1,9.9*,-2.8,0.0,6.2,0.5,1.5
FC1(F)C(F)(F)C(F)(F)C2(F)C(F)(F)C(F)(F)C(F)(F)C(F)(F)C2(F)C1(F)F (centres undefined),5.1*,3.2,-0.1,1.1,-0.1,-5.7
COC(=O)COc1cccc(NC(=O)COc2ccc(C)c(C)c2)c1,-1.1,7.8,0.0,0.5,·,·
CSc1nnc2c(n1)OC(c1ccc(-c3ccc(F)cc3)o1)Nc1ccccc1-2 (centres undefined),1.1,3.6,-0.1,-5.2,·,·
CC(C)n1c(Nc2ccccn2)nc2c(NCCOc3ccccc3)ncnc21,2.0,-29.1,-0.1,-1.0,·,·
c1cncc(-c2noc(C34CC5CC(CC(C5)C3)C4)n2)c1,6.9*,-2.9,0.0,-10.0,1.9,-0.2
O=C1NC2(CCc3ccccc3C2)C(=O)N1CN1CCN(Cc2ccc3c(c2)OCO3)CC1 (centres undefined),8.3*,8.6,-0.1,5.2,-0.4,-1.0
O=C1c2ccccc2S(=O)(=O)N1c1ccccc1Br,1.9,7.2,0.0,-5.3,·,·
COc1cc2ncn(CC(N)=O)c(=O)c2cc1OC,-0.7,-6.8,0.7,6.6,·,·
CCc1ccc(NC(=O)CSc2nc3ncccc3[nH]2)cc1,6.5*,-10.1,0.1,0.1,0.6,4.9
O=C(CSc1nc2[nH]ncc2c(=O)n1-c1ccc(Cl)cc1)NCc1cccs1,-0.1,12.7,0.0,14.0,·,·
CCCCC(Sc1nc2ccccc2c2nc(-c3ccccc3OC)nn12)C(=O)OCC (centres undefined),5.4*,-7.6,0.0,-3.4,-0.1,2.3
COc1cn(-c2ccccc2)nc1C(=O)OCc1ccc(C#N)cc1,0.4,-8.1,-0.2,-4.1,·,·
NC(=O)c1ccccc1NC(=O)CSc1nc2ccccc2c(=O)[nH]1,5.3*,0.2,-0.4,-13.7,-0.5,0.5
Cc1cccc(C)c1NC(=O)C(=O)NCCc1ccc(F)cc1,6.4*,-5.9,0.0,-6.7,0.0,-5.3
COc1ccc(CCNc2cc(N3CCCC3CO)ncn2)cc1 (centres undefined),13.8*,-48.7,0.8,4.1,-0.4,-8.7
SMILES,GPR151 ag,TEAD-YAP inh,FBW7 activator,MITF inh,GPR151 confirm,GPR119 counter
CCOc1ccc(C2=NC(c3ccc(OC)cc3)NC(c3ccccc3O)C2)cc1 (centres undefined),6.4*,-59.8,0.1,3.6,-0.5,-10.6
COc1cccc(CC2(CO)CCCN(Cc3cc(OC)c(OC)c(OC)c3)C2)c1 (centres undefined),-1.4,0.9,0.0,-1.8,·,·
CCOc1ccccc1CN1CCN(Cc2cc(F)cc(F)c2)CC1CCO (centres undefined),0.3,-1.2,0.0,5.7,·,·
CCC1(CCC(=O)NCC2(c3ccccc3)CCOCC2)CCC(=O)N1 (centres undefined),9.5*,-8.0,0.0,-4.5,-0.2,-0.7
COc1cc(OC)nc(NC(=O)COC(=O)c2ccc(Cl)cc2)n1,0.3,4.0,0.0,6.3,·,·
CCOc1ccc(-n2c(C)nc3cc(C(=O)NCc4ccc(C)cc4)ccc32)cc1,5.3*,-4.6,-0.3,-2.5,0.4,6.7
CCOC(=O)c1c(NC(=O)CSc2cn(Cc3ccccc3Cl)c3ccccc23)sc2c1CCC2,1.5,4.3,-0.1,1.4,·,·
COc1ccc(C(F)(F)F)cc1N/C=C(\C#N)C(N)=S,0.3,2.2,0.0,15.3,·,·
Cc1ccc(NC(=O)N2CCC(C(=O)NCCC3=CCCCC3)CC2)cc1,5.0*,-5.4,0.0,22.8,-0.3,-3.9
CCOC(=O)C1CCCn2c1nc1c(c2=O)CCCC1 (centres undefined),-0.1,6.5,-0.1,2.1,·,·
CCCOC(=O)C1=C(C)NC2=C(C(=O)CC(c3ccc(OC)c(OC)c3)C2)C1c1ccc(Cl)cc1Cl (centres undefined),-0.7,4.2,0.2,12.2,·,·
N#Cc1c(NC(=O)c2cccnc2Cl)oc(-c2ccco2)c1-c1ccco1,-0.1,-0.2,-0.3,22.1,·,·
CCCN1C(=O)c2ccc(C(=O)NC3=NCCS3)cc2C1=O,9.5*,-11.1,-0.1,1.3,-0.7,-3.9
c1ccc(Nc2nc(Nc3ccccc3)c3ncn(-c4ccsc4)c3n2)cc1,1.1,7.1,0.3,10.9,·,·
Cc1ccc(CNCc2ccco2)cc1,7.0*,-0.1,-0.4,23.7,0.9,8.2
O=[N+]([O-])c1ccc(NCCCCO)c([N+](=O)[O-])c1,0.2,4.8,0.0,2.5,·,·
CCCCNC(=O)Cc1cn(C)c2ccccc12,5.1*,-26.2,0.0,2.8,0.7,6.5
CC(C)n1c(Nc2ccc3ncccc3c2)nc2c(NCCc3ccc(O)cc3)ncnc21,5.1*,-1.1,0.0,-0.2,-0.1,-5.4
Cc1nc2ccccn2c1C(=O)NCc1ccc2c(c1)OCO2,0.0,6.3,0.9,13.6,·,·
COC(=O)c1ccccc1NC(=O)c1cccc(Cl)c1,-0.3,-1.9,0.0,16.6,·,·
COc1ccc(-c2csc(Nc3ccccc3)n2)cc1F,6.5*,-68.1,0.0,6.7,2.2,0.8
CC(C)[C@@H]1NC(=O)[C@@H]2C[C@H](NCc3cn(C)nc3-c3ccccc3)CN2C1=O,12.6*,-6.1,-0.1,-3.5,4.0,13.9
